The full list was thinned out, with hits kept by preference.
Methyltransferases: Primary Screen for Target Class Profiling of Small Molecule Inhibitors of Methyltransferases; AID 1745853, 2022; calls only at 40 µM; purified enzyme, MTase-Glo SAH luminescence; stronger effect = lower value; hit rate 3.9% among 25,000; call rule not given here
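Each enzyme was assayed with SAM and its substrate. SAH formation detected by MTase-Glo luminescence; single-point 40 uM screen[…].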
Calls only; ! = repeats disagree.

CC(C)c1cc(-c2n[nH]c(=O)n2-c2ccc3c(ccn3C)c2)c(O)cc1O was read as Methyltransferases active.
`CC1(C)COC(=O)[C@@H]1O[C@@H]1O[C@H](CO)[C@@H](O)[C@H](O)[C@H]1O` gave Methyltransferases inactive.
Screening CC1(C(=O)NC2CCCCC2)Cc2ccccc2C(=O)N1Cc1cccs1 (stereo not drawn) returned Methyltransferases inactive.
`Cc1[nH]c2ccccc2c1CCNCc1ccc(/C=C/C(=O)NO)cc1` gave Methyltransferases active.
For CCCn1c(=O)c2ccc(C(=O)NCC(C)C)cc2n2c(SCC(=O)Nc3cc(C)cc(C)c3)nnc12 the results were Methyltransferases inactive.
For CSc1ccc2c(c1)C(N1CCN(C)CC1)Cc1ccccc1S2 (stereo not drawn) the results were Methyltransferases active.
Screening O=C(CCc1nnc2n(CCc3ccccc3)c(=O)c3ccccc3n12)NCCCN1CCCCC1 returned Methyltransferases active.
For CN1C(=O)c2cc3ccccc3n2CC1(C)C(=O)NCC(=O)NCc1ccccn1 (stereo not drawn) the results were Methyltransferases inactive.
Screening COc1ccc2cc3n(c2c1)CC(C)(C(=O)NC1CCCC1)N(C1CCCCCC1)C3=O (stereo not drawn) returned Methyltransferases inactive.
For O=C(CCc1nnc2n(Cc3ccc(F)cc3)c(=O)c3ccccc3n12)NCCc1ccccc1 the results were Methyltransferases inactive.
`O=C(c1ccccc1)N1CCCC2(CC(c3ccccc3)=NO2)C1` (stereo not drawn) gave Methyltransferases inactive.
For CC(C)Cn1c(=O)c2ccc(C(=O)NC(C)C)cc2n2c(=O)n(Cc3ccccc3)nc12 the results were Methyltransferases inactive.
For Cc1cc2c(cc3n2CC(C)(C(=O)NC2CCCCCC2)N(Cc2ccccc2)C3=O)o1 (stereo not drawn) the results were Methyltransferases inactive.
`CCOc1ccc(CCN2C(=O)c3c(C(=O)OC)ncn3CC2(C)C(=O)NC2CCCCCC2)cc1` (stereo not drawn) gave Methyltransferases inactive.
For COc1ccc(CN2C(=O)c3ccc(-c4ccco4)n3CC2(C)C(=O)NCc2ccc(Cl)cc2)c(OC)c1 (stereo not drawn) the results were Methyltransferases inactive.
CCCN1C(=O)c2c(C(=O)NCCc3cccc(C)c3)ncn2CC1(C)C(=O)NC1CCCC1 (stereo not drawn) was read as Methyltransferases inactive.
`Cc1ccc(CNC(=O)c2ccc3c(=O)nc4c(-c5cccc(F)c5)n[nH]n4c3c2)cc1` gave Methyltransferases inactive.
Screening CCCn1c(=O)c2ccc(C(=O)NC3CCCC3)cc2n2c(=O)n(CC(=O)Nc3ccc(CC)cc3)nc12 returned Methyltransferases inactive.
For COc1cc2c(cc1OC)N1C(=O)C[C@]34C=CCN5CC[C@@H]2[C@@H](CC3)[C@]514 the results were Methyltransferases active.
Cc1ccccc1NC(=O)N1Cc2c(sc3c2CCCC3)-n2cccc2C1c1cccc(F)c1 (stereo not drawn) was read as Methyltransferases inactive.
CCCn1c(=O)c2ccccc2n2c(=O)n(Cc3cccc(C)c3)nc12 was read as Methyltransferases inactive.
CCOC(=O)c1cc2n(n1)CC(C)(C(=O)NC1CCCCC1)N(c1ccc(C)cc1C)C2=O (stereo not drawn) was read as Methyltransferases inactive.
Screening COc1cc2nc(N3CCN(C(=O)c4ccco4)C4CCCCC43)nc(N)c2cc1OC (stereo not drawn) returned Methyltransferases active.
Cc1ccc(C)c(C(=O)Cn2nc3n(Cc4ccccc4)c(=O)c4ccccc4n3c2=O)c1 was read as Methyltransferases inactive.
`CCCCN(C)CCCN1C(=O)c2cc3occc3n2CC1(C)C(=O)NC1CCCCCC1` (stereo not drawn) gave Methyltransferases inactive.
Screening COc1ccc(-c2cnc3[nH]cc(CC(=O)Nc4ccc(C(F)(F)F)cc4)c3c2)cc1 returned Methyltransferases inactive.
`Cc1cc2c(cc3n2CC(C)(C(=O)NC2CCCCCC2)N(CCCN2CCOCC2)C3=O)o1` (stereo not drawn) gave Methyltransferases inactive.
`CC(C)CNC(=O)c1ccc2c(=O)n(C)c3nn(Cc4cccc(Cl)c4)c(=O)n3c2c1` gave Methyltransferases inactive.
CC(C)CCn1c(=O)c2ccc(C(=O)NC3CCCC3)cc2n2c(=O)n(Cc3cccc(Cl)c3)nc12 was read as Methyltransferases inactive.
For CCC(C)C(=O)O[C@H]1[C@@H](O[C@H]2O[C@H](CO)[C@@H](O)[C@H](O)[C@H]2O)O[C@H](CO)[C@@H](O)[C@@H]1O (stereo partly drawn) the results were Methyltransferases inactive.
For COc1ccc2c(c1)C(CN1CCN(CC(=O)OC(C)(C)C)CC1)=CC(C)(C)O2 the results were Methyltransferases inactive.
Screening CC(C)CCn1c(=O)c2ccccc2n2c(SCC(=O)NCc3ccccc3)nnc12 returned Methyltransferases inactive.
COC(=O)[C@@H](N)Cc1ccc(O)c(O)c1 was read as Methyltransferases inactive.
For CCC(C)NC(=O)c1ccc2c(=O)n(C)c3nnc(SCc4cc(C)ccc4C)n3c2c1 (stereo not drawn) the results were Methyltransferases inactive.
`O=C(C1CCCN1C(=O)c1ccccc1Cl)N1CCC(c2nc3ccncc3[nH]2)CC1` (stereo not drawn) gave Methyltransferases inactive.
For O=C1CN(Cc2ccc(Cl)cc2)S(=O)(=O)c2ccccc2N1Cc1cccc(F)c1 the results were Methyltransferases inactive.
Screening O=C(O)c1ccccc1Nc1cccc(OCc2ccc3ccccc3n2)c1 returned Methyltransferases inactive.
CCc1ccc(/C=C2/SC(=S)NC2=O)cc1 was read as Methyltransferases active.
Cc1c(Cl)cccc1N1C(=O)c2cc3ccccc3n2CC1(C)C(=O)NC1CCCC1 (stereo not drawn) was read as Methyltransferases inactive.
Screening COC(=O)c1cc2n(n1)CC(C)(C(=O)NC1CCCCCC1)N(c1cccc(Cl)c1)C2=O (stereo not drawn) returned Methyltransferases inactive.
COc1ccc2c(c1)N1C(=O)C[C@@]34C=CC[N@+]5([O-])CC[C@H]2[C@H](CC3)[C@@]145 was read as Methyltransferases inactive.
COc1ccc2cc3n(c2c1)CC(C)(C(=O)NC1CCCCC1)N(CCCN1CCOCC1)C3=O (stereo not drawn) was read as Methyltransferases inactive.
COC(=O)C1=CO[C@@H](O[C@@H]2O[C@H](COC(=O)/C=C/c3cc(OC)c(O)c(OC)c3)[C@@H](O)[C@H](O)[C@H]2O)[C@@H]2C(CO)=CC[C@H]12 was read as Methyltransferases active.
`Cn1c(C(=O)Nc2ccc3c(c2)OCO3)cc2c1CCN(Cc1cccc(F)c1)C2` gave Methyltransferases inactive.
Screening CCC(C)NC(=O)c1ccc2c(=O)n(C)c3nnc(SCc4ccc(C)cc4)n3c2c1 (stereo not drawn) returned Methyltransferases inactive.
CCCn1c(=O)c2cc(Cl)ccc2n2c(SCc3cccc(C)c3)nnc12 was read as Methyltransferases inactive.
`CCn1cc(-c2ccnc3[nH]c(-c4cccc(CN(C)C)c4)cc23)c(-c2ccc(NC(=O)N(C)C)cc2)n1` gave Methyltransferases active.
`CC1(C(=O)NCc2ccc(F)cc2)Cn2cnc(C(=O)NCc3ccc(Cl)cc3)c2C(=O)N1C1CC1` (stereo not drawn) gave Methyltransferases inactive.
Screening COc1cccc(N2C(=O)NC(=NC3CCCCC3)C23CCN(CC2CC2)C3)c1 (stereo not drawn) returned Methyltransferases inactive.
Screening CCCN1C(=O)c2cc3sc(CC)cc3n2CC1(C)C(=O)NC1CCC(C)CC1 (stereo not drawn) returned Methyltransferases inactive.
CN(C)CCC=C1c2ccccc2CCc2ccccc21 was read as Methyltransferases active.

Compound activity deposited in PubChem BioAssay by National Center for Advancing Translational Sciences (NCATS).
